Values joined by “and” are separate entries in the source; they are usually repeats but may differ in a detail not shown here. Equal values may be shown once. Inconclusive results are not listed. Where a call stands in place of a potency, no number is given. Active and inactive are the calls of the source. The call rests on the fitted dose curve.

The nature of assay [1]: Cytotoxicity counterscreen for inhibitors of SARS-CoV-2 cell entry (AID 1645845). Further: nearly all actives have a fitted effect of over 50% in size. The conditions noted are these: cell viability (SARS-CoV-2 entry assay cells); series mostly up to 57.1 µM. A digest of the protocol:
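48 h compound treatment (after 1 h preincubation), HEK293-ACE2 cells, 37 C/5% CO2; ATP luminescence endpoint; normalized to cell wells and media blanks.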

Assay [2] is described as follows: Primary qHTS to identify inhibitors of SARS-CoV-2 cell entry (AID 1645846). Further: nearly all actives have a fitted effect of over 45% in size. Particulars: SARS-CoV-2 pseudovirus cell entry assay, luminescence; activity change, negative = inhibition: at 57.1 µM (top of the series) unless noted; series mostly up to 57.1 µM. A digest of the protocol:
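HEK293-ACE2 (Expi293F, stable hACE2), 1500 cells/well, o/n 37C; cpd 23 nL pin, 1 h; MLV-PP w/ SARS-CoV-2-S (Wuhan-Hu-1, Δ19 C-term); 48 h 37C; Bright-Glo luminescence; normalized vs S-PP and bald PP.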
For orientation: In qHTS, concentration-response curves come from the screen itself.

Regarding `CN(C)CCN(Cc1ccsc1)c1ccccn1`, the Potency result in assay [1] is “inactive”. Also, the activity change, negative = inhibition in assay [2] is -8.15%.

Turning to `Nc1ccc(S(=O)(=O)c2ccc(N)cc2)cc1`, the Potency result in assay [1] and in assay [2] was “inactive” in each case.

Turning to `C[C@@H]1O[C@@H](OC[C@H]2O[C@@H](Oc3c(-c4ccc(O)c(O)c4)oc4cc(O)cc(O)c4c3=O)[C@H](O)[C@@H](O)[C@@H]2O)[C@H](O)[C@H](O)[C@H]1O`, the Potency result in assay [1] and in assay [2] was “inactive” in each case.

`CC1(C)O[C@@H]2C[C@H]3[C@@H]4CCC5=CC(=O)C=C[C@]5(C)[C@@H]4[C@@H](O)C[C@]3(C)[C@]2(C(=O)CO)O1`: the Potency result in assay [1] and in assay [2] was “inactive” in each case.

As to `Cc1cccc(C)c1NC(=O)c1cc(S(N)(=O)=O)c(Cl)cc1O`, the Potency result in assay [1] was “inactive”. The activity change, negative = inhibition in assay [2] was -7.8%.

As to `O=C(O)CCCCCCCC(=O)O`, the Potency result in assay [1] and in assay [2] was “inactive” each time.

Turning to `Cc1cc(NS(=O)(=O)c2ccc(N)cc2)no1`, the Potency entry in assay [1] and in assay [2] was “inactive” in each case.

`O=C(CO)[C@@H](O)[C@H](O)[C@@H](O)CO`: the Potency entry in assay [1] was “inactive”. In addition, the activity change, negative = inhibition in assay [2] is -14.3%.

In the case of `Nc1nc(=O)n([C@@H]2CS[C@H](CO)O2)cc1F`, in assay [1], the Potency entry was “inactive”. For the same compound, the activity change, negative = inhibition in assay [2] was -20.7%.

For `O=C(c1ccccc1)c1ccccc1`, the Potency result in assay [1] and in assay [2] was “inactive” throughout.

`O=S(=O)(O)c1ccc2nc(-c3ccccc3)[nH]c2c1`: the Potency entry in assay [1] and in assay [2] was “inactive” in each case.

On to `O=C(/C=C/c1ccccc1)OCc1ccccc1`, for which the Potency entry in assay [1] was “inactive”. In assay [2], the activity change, negative = inhibition is -14.8%.

For `OCc1ccc(Cl)cc1Cl`, the Potency result in assay [1] and in assay [2] was “inactive” each time.

`Cc1cc2nc3c(=O)[nH]c(=O)nc-3n(C[C@H](O)[C@H](O)[C@H](O)CO)c2cc1C`: the Potency result in assay [1] and in assay [2] was “inactive” throughout.

As for `O=C(O)c1ccccc1Nc1cccc(C(F)(F)F)c1`, the Potency entry in assay [1] and in assay [2] was “inactive” in each case.

Consider `O=C(C1CCCCC1)N1CC(=O)N2CCCc3ccccc3C2C1` (stereo unspecified), for which the Potency result in assay [1] is “inactive”. For the same compound, the activity change, negative = inhibition in assay [2] came to 0.685%.

Consider `CC(C)(C)NCC(O)c1cc(O)cc(O)c1` (stereo unspecified), for which the Potency result in assay [1] and in assay [2] was “inactive” each time.

Take `CC(=O)NCc1c(I)c(NC(C)=O)c(I)c(C(=O)O)c1I`: the Potency result in assay [1] and in assay [2] was “inactive” in each case.

Regarding `S=P(N1CC1)(N1CC1)N1CC1`, the Potency entry in assay [1] is “inactive”. For the same compound, in assay [2], the activity change, negative = inhibition was 4.21%.

As to `COc1cc(C(=O)NS(=O)(=O)c2ccccc2C)ccc1Cc1cn(C)c2ccc(NC(=O)OC3CCCC3)cc12`, the Potency entry in assay [1] and in assay [2] was “inactive” each time.

Consider `CCCN1CCCC[C@H]1C(=O)Nc1c(C)cccc1C`, for which, in assay [1], the Potency entry was “inactive”. Also, in assay [2], the activity change, negative = inhibition is -27.2%.

On to `Cc1ccc(C(=O)c2ccc(CC(=O)O)n2C)cc1`, for which the Potency result in assay [1] and in assay [2] was “inactive” throughout.

Regarding `O=C(O)c1ccccc1S`, the Potency result in assay [1] and in assay [2] was “inactive” each time.

Regarding `Oc1ccccc1`, the Potency entry in assay [1] and in assay [2] was “inactive” in each case.

As to `CC1CCN(CCCC(=O)c2ccc(F)cc2)CC1`, the Potency result in assay [1] was “inactive”. Moreover, the activity change, negative = inhibition in assay [2] is -25%.

On to `COc1ccc2cc1Oc1cc3c(cc1OC)CC[N+](C)(C)[C@H]3Cc1ccc(cc1)Oc1c(OC)c(OC)cc3c1[C@@H](C2)[N+](C)(C)CC3`, for which the Potency result in assay [1] and in assay [2] was “inactive” in each case.

With `Cc1ccccc1OCC(O)CO` (stereo unspecified), the Potency entry in assay [1] and in assay [2] was “inactive” each time.

In the case of `CC(C)COC(=O)c1ccc(N)cc1`, the Potency entry in assay [1] and in assay [2] was “inactive” in each case.

Regarding `C[C@H](NC(CCc1ccccc1)C(=O)O)C(=O)N1CCC[C@H]1C(=O)O` (stereo partly specified), the Potency entry in assay [1] and in assay [2] was “inactive” each time.

For `Cn1c(=O)c2[nH]cnc2n(C)c1=O`, the Potency result in assay [1] is “inactive”. Also, in assay [2], the activity change, negative = inhibition is -18.5% and -12.1%.

As for `CN(C)C(=O)COC(=O)Cc1ccc(OC(=O)c2ccc(N=C(N)N)cc2)cc1`, the Potency result in assay [1] was “inactive”. Further, the activity change, negative = inhibition in assay [2] is -4.53% and -0.733%.

For `CO[C@@]1(NC(=O)C2SC(=C(C(N)=O)C(=O)O)S2)C(=O)N2C(C(=O)O)=C(CSc3nnnn3C)CS[C@@H]21` (stereo partly specified), in assay [1], the Potency entry is “inactive”. The activity change, negative = inhibition in assay [2] amounted to 4.49%.

Turning to `CCCCCC[C@@H](CCC)C(=O)O`, the Potency result in assay [1] and in assay [2] was “inactive” throughout.

As for `CO[C@@]1(NC(=O)CSCC#N)C(=O)N2C(C(=O)O)=C(CSc3nnnn3C)CS[C@@H]21`, the Potency entry in assay [1] and in assay [2] was “inactive” throughout.

As to `COC(=O)/C=C\C(=O)OC`, in assay [1], the Potency result was “inactive”. The activity change, negative = inhibition in assay [2] was -18.2%.

`CCCCCCCCCCCCCCCCO`: the Potency entry in assay [1] was “inactive”. In addition, the activity change, negative = inhibition in assay [2] was -7.94%.

For the compound `O=C(Oc1ccccc1C(=O)O)c1ccccc1O`, the Potency entry in assay [1] is “inactive”. Moreover, the activity change, negative = inhibition in assay [2] was -27.2%.

`CC(C(=O)O)c1cccc(Oc2ccccc2)c1` (stereo unspecified): the Potency entry in assay [1] was “inactive”. In addition, the activity change, negative = inhibition in assay [2] is -1.5%.

Values taken from PubChem BioAssay (NCATS).
